In the library only some 3.5% were active in any assay of this set; here they are far more common.
GPR151 ag – activates the human receptor GPR151; hit rate 1% among 650,000; Q8TDV0; PathHunter beta-arrestin GPR151 cells, luminescence; activation, % at 11.2 µM; in the data active = activation above about 4.9%;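 note: 0% = median of compound wells and 100% = cells with positive control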
Target sequence (Q8TDV0 whole entry, looked up): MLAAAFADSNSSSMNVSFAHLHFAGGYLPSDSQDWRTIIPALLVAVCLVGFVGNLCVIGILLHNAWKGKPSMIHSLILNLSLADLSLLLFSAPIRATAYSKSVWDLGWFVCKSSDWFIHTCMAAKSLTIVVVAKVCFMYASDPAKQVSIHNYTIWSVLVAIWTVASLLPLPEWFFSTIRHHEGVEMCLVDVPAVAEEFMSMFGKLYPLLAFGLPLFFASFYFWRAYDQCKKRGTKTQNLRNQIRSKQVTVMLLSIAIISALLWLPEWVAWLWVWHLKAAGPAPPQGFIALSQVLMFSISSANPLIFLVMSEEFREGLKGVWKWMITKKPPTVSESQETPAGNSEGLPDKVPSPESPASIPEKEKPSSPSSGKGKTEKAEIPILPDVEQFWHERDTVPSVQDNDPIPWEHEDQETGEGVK
MITF primary – inhibitors of human MITF; inhibition, % at 2.6 µM; AlphaScreen MITF homodimerization, bead proximity signal; O75030; AID 1259374; hit rate 0.91% among 650,000; in the data active = inhibition above about 50%;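 note: 0% = vehicle wells with protein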
FBW7 act – activators of human E3 ligase FBW7; normalized activity (activation), % at 26.1 µM; AID 1259310; hit rate 0.13% among 650,000; AlphaScreen FBW7–phospho-cyclin E peptide binding, activator screen; Q969H0; in the data active = normalized activity above about 1.9%;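 note: purified mutant Fbw7 with reduced substrate affinity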
TEAD-YAP block – TEAD-YAP interaction inhibition; HEK-TIYL cells, TEAD-Gal4/YAP UAS-luciferase luminescence; inhibition, % at 9.12 µM; hit rate 1.4% among 640,000; in the data active = inhibition above about 32%;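 note: 0% = median of test compound wells and 100% = reference inhibitor wells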
MITF inh conf – human MITF inhibition, confirmation; shares compounds with MITF primary; AlphaScreen MITF homodimerization, biotin/His-MITF beads; inhibition, % at 2.6 µM; hit rate 16% among 4,700;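 active = inhibition above a cutoff derived from the DMSO control wells, cut at about 28% in these data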;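 note: 0% = MITF dimer wells with DMSO only; inhibitors lower the bead chemiluminescence by keeping MITF from dimerizing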
AS interf ctr – counter-screen: compounds optically interfering with AlphaScreen; LysRS AlphaScreen counterscreen, signal interference, triplicate; hit rate 7.6% among 4,700; inhibition, % at 2.6 µM; shares compounds with MITF primary;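 active = inhibition above a cutoff derived from the DMSO control wells, cut at about 30% in these data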
GPR151 confirm – confirmation of human GPR151 activators; shares compounds with GPR151 ag; GPR151 PathHunter beta-arrestin cells, luminescence, 90 min; % of EA-reagent control over plate median; activation, % at 11.2 µM; 6,700 tested, under 10 active; AID 1508609;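 active = mean percent activation across replicates above the confirmation screen cutoff of 4.91%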
GPR119 counter – counter-screen for GPR151 activators: effect on human GPR119; shares compounds with GPR151 ag; activation, % at 11.2 µM; GPR119 PathHunter beta-arrestin cells, luminescence, 90 min; 0 = compound-well median, 100 = enzyme-acceptor control; hit rate 0.3% among 6,700;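 active = mean percent activation in the counterscreen above 29.09%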;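 note: counterscreen on off-target GPR119 to flag nonselective hits from the GPR151 activator screen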
Active calls of the source: *.

How did CCc1ccc(CN2CCN(Cc3ccc4c(c3)c3ccccc3n4CC)CC2)cc1 do in these assays?
GPR151 ag: 5.8*; MITF primary: 70*; FBW7 act: 0; TEAD-YAP block: -3; MITF inh conf: 8; AS interf ctr: 3; GPR151 confirm: 0; GPR119 counter: 6

Results for Cc1cccc(NC(c2cccc(C)n2)c2ccc3ccc(C)nc3c2O)n1 (stereo not drawn) ?
GPR151 ag: 0; MITF primary: 15; FBW7 act: 0; TEAD-YAP block: -17

Results for O=C(c1nn2c(c1Cl)NC(c1ccccc1)CC2C(F)(F)F)N1CCOCC1 (stereo not drawn) ?
GPR151 ag: 1; MITF primary: 13; FBW7 act: 0; TEAD-YAP block: -7

How did O=C(c1nc2sccn2c1CNCCc1cccnc1)N1CCCC1 do in these assays?
GPR151 ag: 12*; MITF primary: 0; FBW7 act: 0; TEAD-YAP block: 7; GPR151 confirm: 0; GPR119 counter: 7

What do the screens show for `CCCCNc1nc(SCC(=O)NCCc2ccc(S(N)(=O)=O)cc2)nc2ccccc12`?
GPR151 ag: -1; MITF primary: -3; FBW7 act: 0; TEAD-YAP block: -4

How did COc1ccc(Br)cc1C(=O)O do in these assays?
GPR151 ag: 0; MITF primary: 4; FBW7 act: 0; TEAD-YAP block: 3

Results for COc1ccccc1OCCOCCn1cnc2ccccc2c1=O ?
GPR151 ag: 14*; MITF primary: -3; FBW7 act: 0; TEAD-YAP block: -14; GPR151 confirm: 0; GPR119 counter: 0

How did CCN(CC)c1ncnc2c1oc1ccccc12 do in these assays?
GPR151 ag: 0; MITF primary: 0; FBW7 act: 0; TEAD-YAP block: -3

Results for CN(C)C(=O)CSc1nnc(-c2ccc3c(c2)OCO3)n1C ?
GPR151 ag: 0; MITF primary: 1; FBW7 act: 0; TEAD-YAP block: -6

What do the screens show for `O=C(c1ccncc1)N1CCN(Cc2cccnc2)CC1`?
GPR151 ag: 9.0*; MITF primary: 68*; FBW7 act: 0; TEAD-YAP block: 7; MITF inh conf: -18; AS interf ctr: -5; GPR151 confirm: 0; GPR119 counter: 15

Results for c1cnc2nc(SCc3cn4ccccc4n3)[nH]c2c1 ?
GPR151 ag: 6.8*; MITF primary: 68*; FBW7 act: 0; TEAD-YAP block: 0; MITF inh conf: 10; AS interf ctr: 0; GPR151 confirm: 0; GPR119 counter: 7

How did COc1ccc(N=Cc2c(O)n(-c3ccc(OC)cc3)c(=O)c3ccccc23)cc1 do in these assays?
GPR151 ag: 0; MITF primary: 7; FBW7 act: 0; TEAD-YAP block: 13

What do the screens show for `Cc1ccc(S(=O)(=O)Nc2ccc3oc4c(c3c2)CC(C(C)(C)C)CC4)cc1` (stereo not drawn)?
GPR151 ag: 0; MITF primary: -1; FBW7 act: 0; TEAD-YAP block: -9

How did O=C(Cc1ccccc1)N1CCC(=O)N(CC2CC2)CC1 do in these assays?
GPR151 ag: 9.9*; MITF primary: 10; FBW7 act: 0; TEAD-YAP block: 0; GPR151 confirm: 0; GPR119 counter: 1

Results for COc1ccccc1N1CCN(Cc2cc3c(cc2[N+](=O)[O-])OCO3)CC1 ?
GPR151 ag: 2; MITF primary: -9; FBW7 act: 0; TEAD-YAP block: -3

What do the screens show for `O=C(NN1C(=O)CSC1=S)c1ccccc1`?
GPR151 ag: 1; MITF primary: -8; FBW7 act: 0; TEAD-YAP block: 1

What do the screens show for `CCc1cc(OCCN2CCN(CC)CC2)ccc1Cl`?
GPR151 ag: 7.0*; MITF primary: 70*; FBW7 act: 0; TEAD-YAP block: -1; MITF inh conf: 8; AS interf ctr: 17; GPR151 confirm: -1; GPR119 counter: -9

How did Cc1cc(C)n2nc(C(=O)Nc3ccc(C(C)(C)C)cc3)nc2n1 do in these assays?
GPR151 ag: 0; MITF primary: -5; FBW7 act: 0; TEAD-YAP block: -9
